Laboratory results as given in ChEMBL document CHEMBL1201862, “PubChem BioAssay data set” (2004).
About 2,100 (0.53%) of roughly 400,000 compounds were called active. Not shown: some 14% with an inconclusive outcome. No rule for the calls is given here. This excerpt belongs to a sample that is enriched for actives.

Target: Ataxin-2 (Homo sapiens) (UniProt Q99700)
Assay: qHTS for Inhibitors of ATXN expression.
Type: functional

Chain of Ataxin-2 (Homo sapiens) (Q99700 whole entry): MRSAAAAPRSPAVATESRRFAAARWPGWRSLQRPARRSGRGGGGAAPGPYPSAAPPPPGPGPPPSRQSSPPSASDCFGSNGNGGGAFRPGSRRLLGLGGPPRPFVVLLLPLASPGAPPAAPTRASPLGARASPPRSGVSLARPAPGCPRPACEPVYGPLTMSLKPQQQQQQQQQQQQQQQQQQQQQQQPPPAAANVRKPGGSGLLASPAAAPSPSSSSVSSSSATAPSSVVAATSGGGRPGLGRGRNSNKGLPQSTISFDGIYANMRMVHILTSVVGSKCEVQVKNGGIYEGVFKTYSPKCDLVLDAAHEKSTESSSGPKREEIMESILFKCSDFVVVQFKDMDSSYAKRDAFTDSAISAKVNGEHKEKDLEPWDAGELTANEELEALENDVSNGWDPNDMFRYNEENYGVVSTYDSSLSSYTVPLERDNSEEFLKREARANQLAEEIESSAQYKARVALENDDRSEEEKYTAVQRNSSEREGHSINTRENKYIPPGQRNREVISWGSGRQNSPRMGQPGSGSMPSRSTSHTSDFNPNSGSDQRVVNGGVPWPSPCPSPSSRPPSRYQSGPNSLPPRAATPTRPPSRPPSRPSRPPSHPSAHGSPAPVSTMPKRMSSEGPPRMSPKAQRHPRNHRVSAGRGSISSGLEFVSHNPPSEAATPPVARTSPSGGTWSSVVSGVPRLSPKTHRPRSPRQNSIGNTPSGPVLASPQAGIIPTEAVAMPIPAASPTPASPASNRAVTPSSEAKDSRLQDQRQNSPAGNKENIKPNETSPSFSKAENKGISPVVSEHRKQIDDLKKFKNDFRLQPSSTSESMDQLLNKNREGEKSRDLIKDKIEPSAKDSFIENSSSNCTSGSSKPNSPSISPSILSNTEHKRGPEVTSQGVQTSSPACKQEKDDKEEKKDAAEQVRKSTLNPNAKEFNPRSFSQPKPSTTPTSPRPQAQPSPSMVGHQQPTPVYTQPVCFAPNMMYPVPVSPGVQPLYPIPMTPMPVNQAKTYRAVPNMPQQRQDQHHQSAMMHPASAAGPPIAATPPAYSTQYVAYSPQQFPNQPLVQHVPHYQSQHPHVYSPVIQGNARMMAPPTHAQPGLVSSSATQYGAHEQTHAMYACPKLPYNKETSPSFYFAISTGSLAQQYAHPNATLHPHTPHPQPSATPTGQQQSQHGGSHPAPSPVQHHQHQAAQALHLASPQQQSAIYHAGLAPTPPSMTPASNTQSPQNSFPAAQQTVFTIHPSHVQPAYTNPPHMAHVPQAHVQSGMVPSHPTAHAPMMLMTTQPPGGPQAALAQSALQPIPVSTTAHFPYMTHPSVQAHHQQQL

Row | Structure (SMILES) | Potency
1 | CC(C)(C)c1cc(CP(=O)(c2ccccc2)c2ccccc2)cc(C(C)(C)C)c1O | inactive
2 | O=C(O)c1ccc2nc(-c3cc4cc(Cl)ccc4oc3=O)[nH]c2c1 | inactive
3 | CCOc1ccc(S(=O)(=O)N(CC)CC(=O)N2CCCC2)cc1C | inactive
4 | COc1ccc(OC)c(C(=O)/C=C/c2cccnc2)c1 | 39.8 µM (active)
5 | CCOC(=O)N(C)[C@H]1C[C@H]2c3[nH]c4ccccc4c3CCN2C[C@H]1[C@H](C)O | inactive
6 | CC(=O)N(C1=C(Cl)C(=O)c2ccccc2C1=O)C1CCCCC1 | inactive
7 | Cc1ccsc1/C=N/N=C/c1sccc1C | inactive
8 | CC1CC(Nc2ccccc2)c2ccccc2N1C(=O)c1ccncc1 (stereo unspecified) | inactive
9 | CC(C)(C)c1ccc(C(=O)N2CCC(=O)N([C@H](COCc3ccccc3)Cc3ccccc3)CC2)cc1 | 35.5 µM (active)
10 | Cc1cccn2c(=O)c3cc(C(=O)NCC4CCCO4)c(=N)n(Cc4ccc(F)cc4)c3nc12 (stereo unspecified) | inactive
11 | COc1cc(/C=C/C(=O)Nc2ccc(S(=O)(=O)Nc3onc(C)c3C)cc2)cc(OC)c1OC | inactive
12 | C(=C/c1[nH]ccc2c3ccccc3nc1-2)/c1ccc2c(c1)OCO2 | inactive
13 | COc1ccc(C2CC(c3ccccc3)=NN2c2ccc(S(N)(=O)=O)cc2)cc1 (stereo unspecified) | inactive
14 | COc1cc2nc(NC(=O)c3ccc(S(=O)(=O)N4CCCC4)cc3)sc2cc1OC | inactive
15 | CCN1/C(=C/c2ccc3cc(C)ccc3[n+]2CC)Sc2cc(C)ccc21 | 10.6 µM (active)
16 | N#CC1=C(c2ccccc2)/C(=C/c2ccccc2)OC1=O | 22.4 µM (active)
17 | O=C(Nc1nccs1)c1cccnc1O | inactive
18 | O=C(c1ccco1)[C@@H]1[C@@H]2C(=O)N(c3ccc(F)cc3)C(=O)[C@@H]2[C@H]2C=Cc3ccccc3N21 | inactive
19 | C=C1CC2(OC1=O)c1ccccc1CCc1ccccc12 | 5.97 µM (active)
20 | CC1(C)CC2CC(C)(CN2C(S)=Nc2ccccc2)C1 (stereo unspecified) | inactive
21 | COC(=O)c1cc2c(s1)-c1cc(F)ccc1OC2 | inactive
22 | CCCCCc1c2c(cc(O)c1C(=O)O)OC(=O)c1c(cc(OC)cc1C(=O)CCCC)O2 | 21.2 µM (active)
23 | O=C(Nc1cc(S(=O)(=O)N2CCCC2)ccc1Cl)c1ccncc1 | inactive
24 | CC(=O)Nc1ccc(/C(C)=N/Nc2nc(N3CCOCC3)nc(N3CCOCC3)n2)cc1 | inactive
25 | CCOC(=O)COc1ccc2c(C#N)c3ccccn3c2c1 | inactive
26 | CC[C@]12c3[nH]c4ccc(Cl)cc4c3CCN1C(=O)[C@@H](CC(=O)NC/C=C(\C)CCC=C(C)C)C[C@@H]2C(=O)N1CCN(C(=O)C2CC2)CC1 | 25.1 µM (active)

Row | Structure (SMILES) | Potency
27 | CC(C)Cn1c(N)c(C(=O)NCC2CCCO2)c2nc3ccccc3nc21 (stereo unspecified) | inactive
28 | CCC(=O)Nc1c(OC(=O)CC)ccc2c(C)cc(=O)oc12 | inactive
29 | CN(C)S(=O)(=O)c1ccc(-c2csc(N/N=C/c3ccc(O)cc3)n2)cc1 | 20 µM (active)
30 | CC(C)CN=C(S)N1CCN(c2nc3ccccc3s2)CC1 | inactive
31 | COc1ccc(/C=C2/SC(=S)N(CCCC(=O)N3CCN(C)CC3)C2=O)cc1 | 17.8 µM (active)
32 | COC(=O)c1c(C)[nH]c(C(=O)NCCc2ccc(S(N)(=O)=O)cc2)c1C | inactive
33 | N#CC(C(=O)NCc1ccccc1)c1nc2ccccc2nc1N1CCCC1 (stereo unspecified) | inactive
34 | COc1ccc(CCNC2=CC(=O)N(c3ccc(F)cc3)C2=O)cc1 | inactive
35 | ClCc1nc2ccccc2n1Cc1ccccc1 | inactive
36 | OC[C@@H]1[C@@H](c2ccccc2)C(c2ccccc2)=NN1c1ccccc1 | inactive
37 | COc1ccc(-c2csc(-c3cccs3)n2)cc1OC | inactive
38 | COc1cc(C=C2C(=O)C=CC2=O)ccc1O | 14.1 µM (active)
39 | COc1ccc(C2CC(c3cccc(Cl)c3)=NN2c2ccc(S(N)(=O)=O)cc2)cc1 (stereo unspecified) | inactive
40 | COC(=O)Cc1c(C)c2ccc3c(c2oc1=O)CN(Cc1ccc(Cl)cc1)CO3 | inactive
41 | O=C(O)c1cccc(NC(=O)c2cc3cc(Br)cc(Br)c3oc2=O)c1 | inactive
42 | O=C(NC1CCCC1)c1cc2c(=O)n3ccccc3nc2s1 | inactive
43 | Cn1cc(/C=N/NC(=O)c2cc3cc(Br)ccc3o2)c2ccccc21 | inactive
44 | O=C(c1cc([N+](=O)[O-])cc([N+](=O)[O-])c1)N1CCN(Cc2ccc3c(c2)OCO3)CC1 | inactive
45 | Cc1cc(CNC(=O)c2cccc([N+](=O)[O-])c2C)c2ccccc2n1 | inactive
46 | CC(C)(C)c1ccc(CN2N=Nc3ccccc3S2(=O)=O)cc1 | 39.8 µM (active)
47 | CCOC(=O)Nc1ccc2c(c1)C(=NNC(N)=S)c1ccccc1-2 | 31.6 µM (active)
48 | Cc1[nH]c2ccccc2c1C(=O)CN1C(=O)NC2(CCCCCC2)C1=O | inactive
49 | CCOc1ccc(C(=O)/C=C/c2cn(CC(O)CN3CCc4ccccc43)c3ccccc23)cc1 (stereo unspecified) | inactive
50 | O=C(O)c1ccc(Nc2nc(-c3ccccc3)c3ccccc3n2)cc1 | inactive
51 | COc1ccc(CN(C)CC(=O)Nc2ccc(SC(F)F)cc2)cc1OC | inactive
